These sequences were tested against S100P (assay: pooled miR-30 sensor sort-seq; sequence = guide strand). Details: shRNA.
AAGACGTCTATGATCATGCCCA gave a sensor-assay potency score (higher = more potent) of 0.0811.
With GAACTCACTGAAGTCCACCTGG the sensor-assay potency score (higher = more potent) was -0.698.
TGTCTTTTCCACTCTGCAGGAA was tested, and the sensor-assay potency score (higher = more potent) was -0.419.
Work on TTGGTCAGGGTCTGCGTGCTGC yielded a sensor-assay potency score (higher = more potent) of -0.458.
With TACTTGTGACAGGCAGACGTGA the sensor-assay potency score (higher = more potent) was -0.639.

The sequences below were run against SACS in the same assay as above. Details: shRNA.
TTGACTTTACCAATCTACCATC was tested, and the sensor-assay potency score (higher = more potent) was -1.12.
In the case of TTTCTGACAGCTGAACTCCTAC, the sensor-assay potency score (higher = more potent) was -0.234.
TAAAATATCATCTTTTGCCATA gave a sensor-assay potency score (higher = more potent) of -0.814.
In the case of TTTGAGAGTAAGTCTGTCCGGC, the sensor-assay potency score (higher = more potent) was 0.448.
With TTCATAAACAAGTCTTTGCGGG the sensor-assay potency score (higher = more potent) was -0.207.
TTTCACAATAACATGTCTCATG gave a sensor-assay potency score (higher = more potent) of -0.427.
Sequence TTTTAGATTAGTCTGCTGCAGA has a sensor-assay potency score (higher = more potent) of -0.586.
Work on TTTTCTGTGACAACTCATCTGA yielded a sensor-assay potency score (higher = more potent) of 0.17.
Work on TTTCCAACCATCTTCTACCATC yielded a sensor-assay potency score (higher = more potent) of -0.995.
TAGAGTATCAACAACAATGTCA was tested, and the sensor-assay potency score (higher = more potent) was 0.305.
With ATAACTTTGCAACTCGTCCTTC the sensor-assay potency score (higher = more potent) was 0.248.

Source: the OligoGym collection
Also: reference of the scale not given here.
